Rows were chosen to be rich in hits. Some 18% of all compounds tested hit in one or more screens of this group.
TDP1 cell CPT: DT40-hTDP1 cell growth loss with CPT; 420,000 tested, 12% active; chicken DT40 Tdp1-/-;hTDP1 cells + 20 nM CPT, ATP luminescence, 48 h; Potency, µM (doses to about 46.2 µM), inactives show at the top dose activity change, negative = growth inhibition, most hits filed as inhibitors; also: potency is read from the fitted curve at half-maximal effect; % is scaled to controls: 0 for no effect and ±100 for the full control effect; nearly all actives have a fitted effect of over 55% in size
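Chicken DT40 Tdp1-/- cells stably complemented with human TDP1 were seeded at 400 cells/well in medium containing 20 nM camptothecin, exposed to pin-transferred compounds, and grown at 37 °C for at least 48 hr. Viability was read as ATP luminescence.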
TDP1 cell noCPT: qHTS for Inhibitors of human tyrosyl-DNA phosphodiesterase 1 (TDP1): qHTS in cells in absence of CPT. DT40 Tdp1-/- hTDP1 cells, no CPT, ATP luminescence, 48 h. Potency, µM (titrated, usually from 46.2 µM), without a hit: at the top dose activity change, negative = growth inhibition, actives largely listed as inhibitors. 420,000 tested, 15% active; also: potency is read from the fitted curve at half-maximal effect; % is scaled to controls: 0 for no effect and ±100 for the full control effect; nearly all actives have a fitted effect of over 55% in size
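Chicken DT40 Tdp1-/- cells stably complemented with human TDP1 were seeded at 400 cells/well with DMSO in place of 20 nM camptothecin. After compound pinning, cells grew at least 48 hr at 37 °C; viability read by CellTiter-Glo luminescence.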
HepG2 tox: counter-screen for TGF-b inhibitors: cytotoxicity in HepG2 cells | 410,000 tested, 0.76% active | HepG2 CAGA-GFP viability, ATP luminescence, 18 h | Potency, µM (highest dose often 46.1 µM), inactives show top-dose activity change, negative = cytotoxicity, usual class: cytotoxic; also: potency is read from the fitted curve at half-maximal effect
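HepG2 CAGA-GFP cells (1000/well, DMEM with 1% FBS) received compound, then TGF-beta at 500 pg/mL final, and were incubated 18 hours at 37 degrees C. Viability was read by CellTiter-Glo luminescence. Media-only wells were set as complete cell-killing and DMSO as no toxicity.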
IL-1B inflam inh: inflammasome signaling inhibition, IL-1 beta readout; THP-1 LPS/ATP IL-1B secretion, AlphaLISA, 16 h; hits give low values; activity change, % at 57.5 µM; 360,000 tested, 4.7% active; in the data active = activity change below about -50%; inconclusive = mostly about -30% to -49%; also: % is scaled to controls: 0 for no effect and ±100 for the full control effect
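THP-1 cells pretreated 1 hr with compounds (up to 57.5 uM final), then stimulated with LPS (250 ng/mL final) plus ATP (1.25 mM final); secreted IL-1B measured by AlphaLISA after 16 hr, decreased signal indicating inhibition.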
TDP1 inh: blocks human tyrosyl-DNA phosphodiesterase 1; AID 485290; recombinant TDP1, AlphaScreen DNA substrate cleavage; Q9NUW8; Potency, µM (highest dose often 130 µM), for inactives: at the highest dose activity change, negative = inhibition, usual class: inhibitors; 350,000 tested, 0.28% active; also: potency is read from the fitted curve at half-maximal effect; % is scaled to controls: 0 for no effect and ±100 for the full control effect; nearly all actives have a fitted effect of over 40% in size
Target sequence (Q9NUW8 whole entry, looked up): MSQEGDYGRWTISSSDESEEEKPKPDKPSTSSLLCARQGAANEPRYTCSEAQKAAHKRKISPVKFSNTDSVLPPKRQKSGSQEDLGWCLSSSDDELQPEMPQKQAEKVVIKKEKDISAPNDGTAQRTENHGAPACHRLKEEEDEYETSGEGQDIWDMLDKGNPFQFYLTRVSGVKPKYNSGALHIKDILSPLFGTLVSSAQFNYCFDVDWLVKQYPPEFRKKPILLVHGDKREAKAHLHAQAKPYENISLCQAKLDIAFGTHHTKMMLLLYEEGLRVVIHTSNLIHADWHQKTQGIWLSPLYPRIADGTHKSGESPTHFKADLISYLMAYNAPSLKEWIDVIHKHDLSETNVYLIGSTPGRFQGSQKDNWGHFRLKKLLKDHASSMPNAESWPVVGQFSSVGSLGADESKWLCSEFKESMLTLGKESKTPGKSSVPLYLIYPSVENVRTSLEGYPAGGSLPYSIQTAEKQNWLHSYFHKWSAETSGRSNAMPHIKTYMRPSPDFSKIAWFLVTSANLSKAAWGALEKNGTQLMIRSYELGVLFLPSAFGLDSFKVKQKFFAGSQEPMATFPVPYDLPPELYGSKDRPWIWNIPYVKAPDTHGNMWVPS
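AlphaScreen read-out: signal falls as enzyme removes the 3' tyrosine-FITC from a 5'-biotinylated DNA oligo (15 nM, 5 min, RT). Enzyme was E. coli-made recombinant Tdp1 at 1 nM, exposed to compound for 15 min beforehand; beads 10 ug/ml, 10 min.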
TGFb SMAD3 inh: TGF-b pathway inhibition; HepG2 CAGA-GFP TGF-b/SMAD3 reporter, GFP fluorescence, 18 h; TGF-beta stimulated, 500 pg/mL final; Potency, µM (series often up to 46.1 µM), for inactives: top-dose activity, negative = inhibition, hits mostly inhibitors; 410,000 tested, 1.2% active; also: potency is read from the fitted curve at half-maximal effect; % is scaled to controls: 0 for no effect and ±100 for the full control effect; nearly all actives have a fitted effect of over 65% in size
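Cell-based qHTS in HEPG2 carrying a CAGA-GFP Smad reporter; compounds added before 500 pg/mL final TGF-beta, 18 h incubation at 37 degrees C, GFP fluorescence quantified per cell by imaging cytometry.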
An asterisk follows results filed as active; ? = inconclusive; . = no result shown; [ ] = dose if it differs, or a comment. Unless noted, calls follow the shape of the dose curve; as a rule, active = well fitted curve in the direction sought with a large enough effect; inconclusive = small, poorly fitted or top-dose-only effect, or another doubt; inactive = no such curve, though single readings can be large; an effect the other way counts as inactive or inconclusive.

SMILES	TDP1 cell CPT	TDP1 cell noCPT	HepG2 tox	IL-1B inflam inh	TDP1 inh	TGFb SMAD3 inh
CS(=O)(=O)N(Cc1ccc(C(=O)N2CCc3ccccc3C2)cc1)c1ccccc1	?	?	-21%	-25	-1%	-22%
COc1ccc(C(CNC(=O)c2c(C)nn(Cc3ccc(C)cc3)c2Cl)N2CCOCC2)cc1 (configuration not stated)	?	23µM*	-10%	-82*	1%	0%
Cc1cccc(/C=C/c2nc3ccccc3c(=O)n2Cc2ccccc2)c1	?	?	-3%	-70*	3%	?
COc1ccc(-n2ncc(C(=O)Nc3ccc4c(c3)OCCO4)c2C2CCN(C(=O)OC(C)(C)C)CC2)cc1	21µM*	16µM*	-10%	.	2%	-35%
O=C(N/N=C/c1ccc([N+](=O)[O-])o1)c1sc2ccccc2c1Cl	23µM*	26µM*	-186%	-78*	.	?
CCNC(=O)C1CCCN(C(=O)c2ccc(C(=O)OC)cc2)CC1 (configuration not stated)	4%	-2%	-3%	3	.	16%
COc1ccc(-c2nc3c(c(SCC(=O)Nc4cc(C)cc(C)c4)n2)Cc2c(CO)cnc(C)c2O3)cc1	-4%	-12%	-2%	.	3%	3%
CC1CCC(C(C)C)C(OCC(O)CNC(C)C)C1 (configuration not stated)	23µM*	?	-12%	-10	.	4%
Cc1cccc(CCN(CC(=O)NCc2ccc(F)cc2)C(=O)c2csnn2)c1	-3%	?	0%	?	0%	-12%
CN(C)S(=O)(=O)c1cccc(N=C2NN=C(c3ccccc3)CS2)c1	18µM*	7.3µM*	-22%	-57*	8%	0%
NC(=O)c1cccc(-c2ccnc3c2CC(C(=O)Nc2cccc(Oc4ccccc4)c2)O3)c1 (configuration not stated)	?	?	-22%	-11	.	?
COc1ccc(C2(N3CCN(c4cccc(C)c4C)CC3)C(=O)c3ccccc3C2=O)cc1	-1%	-3%	1%	.	-2%	-20%
c1ccc(NC2=NCCCCS2)cc1	-26%	-4%	-26%	12	-3%	-1%
CCCN1CCN(C(=O)c2oc3c(Cl)cccc3c2C)CC1	-9%	?	-27%	8	3%	-21%
Cc1ccc(NC(=O)C2CCC(CNS(=O)(=O)c3cccs3)CC2)cc1C (configuration not stated)	15µM*	15µM*	-24%	.	5%	?
CCOC(=O)C(=CNc1cc(C)nn1-c1ccc(C)cc1)C(=O)OCC	23µM*	9.2µM*	-25%	-9	0%	-25%
O=C(OCc1cccc(Cl)c1)c1cc(S(=O)(=O)N2CCCCC2)ccc1N1CCOCC1	16µM*	29µM*	-3%	0	1%[56.1 µM]	-6%
COCOCCn1cc(CN2CCS(=O)(=O)N(Cc3ccc(-c4cccc(CO)c4)cc3)C(C(C)C)C2=O)nn1 (configuration not stated)	?	21µM*	-5%	25	.	1%
CN(CC(=O)Nc1cccc(F)c1)C(=O)c1cccc(S(=O)(=O)N2CCN(c3ccccc3)CC2)c1	?	?	-19%	?	3%	?
O=C(CCn1cccc1)Nc1cccc(F)c1	-2%	4%	-3%	-1	0%	3%
N#C/C(=C/c1cccc([N+](=O)[O-])c1)C(=O)Nc1ccccc1O	3.7µM*	?	-32%	-7	.	-29%
CC(C)CNC(=O)[C@@H]1CSC2c3ccccc3C(=O)N21 (some centres not stated)	7%	-27%	20%	16	.	14%
CCCS(=O)(=O)N1CC(=O)N(c2cccc(Cl)c2)C(C)(C(=O)NC2CCCCC2)C1 (configuration not stated)	-27%	1%	-21%	.	7%	0%
O=C(c1cc(-c2ccncc2)nc2ccccc12)N1CCCC(C(F)(F)F)C1 (configuration not stated)	?	18µM*	-46%	17	.	?
C[N+](=O)C1C(=O)Nc2ccccc21 (configuration not stated)	7%	-13%	.	.	.	.
SMILES	TDP1 cell CPT	TDP1 cell noCPT	HepG2 tox	IL-1B inflam inh	TDP1 inh	TGFb SMAD3 inh
COCCn1c(C)cc(C(=O)COC(=O)c2cccnc2SC)c1C	?	16µM*	5%	7	7%	?
CCOC(=O)c1c(C)[nH]c(CCC(=O)NCc2ccccc2C)c1C	?	13µM*	-9%	.	8%	0%
O=C(NCc1ccc(Cl)cc1)c1ccc(-c2ccccc2C(F)(F)F)o1	21µM*	23µM*	-59%	-15	-3%	16µM*
O=C1c2ccc(Cl)cc2S(=O)(=O)c2cccc(C(=O)N3CCN(c4ccc(Cl)cn4)CC3)c21	13µM*	16µM*	7%	-93*	4%	-21%
COCc1c(C(C)C)nc(C(C)C)c(/C=C/[C@@H](O)C[C@@H](O)CC(=O)O)c1-c1ccc(F)cc1	1.2µM*	0.6µM*	.	.	.	.
Brc1ccc(-c2nnc(-c3ccccc3)c(N3CCSCC3)n2)cc1	?	26µM*	8%	-1	5%	7%
COc1ccc(N(CC(=O)Nc2cc(OC)ccc2OC)S(=O)(=O)c2c(C)nn(C)c2C)cc1	21µM*	?	-9%	?	2%	4%
CCC1CCCCN1S(=O)(=O)c1ccc(NC(=O)c2ccncc2)cc1 (configuration not stated)	16µM*	12µM*	-19%	-3	2%	?
CC1CCN(C(=O)c2ncn3c2c(=O)[nH]c2cccnc23)CC1	-6%	-22%	1%	8	.	4%
CCOc1c(CNCCCSc2nc(C)cc(C)n2)cccc1OC	21µM*	?	-20%	7	.	-10%
CCc1ccc(NC(=S)NC2CC3CCCC(C2)N3Cc2cccs2)cc1 (configuration not stated)	18µM*	?	-15%	-90*	4%	-16%
COc1ccc(CCC(C)NCc2ccc(Cl)c(Cl)c2)cc1 (configuration not stated)	-28%	-12%	8.9µM*	-3	3%	13µM*
Oc1ccc(C[C@H]2CNCCN2CCc2cccc3ccccc23)cc1	?	?	-60%	-29	?	?
COc1ccc(S(=O)(=O)N2CCCCCC2)cc1C(=O)Nc1cc(C)ccn1	21µM*	?	-27%	-27	2%	0%

Source: PubChem (National Center for Advancing Translational Sciences (NCATS))
